Screen size: about 13,000 compounds; about 3,200 (25%) showed an effect of 50% or more. The list shows a part of the results.
system: P. falciparum stage V gametocytes; set-up: BacTiter-Glo ATP luminescence viability of purified stage V gametocytes in 384-well plates, per cent inhibition versus DMSO; details: 48 h, 5 µM; inhibitor

| SMILES | % Inhibition [%] |
| --- | --- |
| CC(=O)c1ccc(N2C(=O)C3C(Cc4ccc(OC(C)(C)C)cc4)NC4(C(=O)N(Cc5ccc(C(C)(C)C)cc5)c5ccccc54)C3C2=O)cc1 (centres unmarked) [TCMDC-139773] | 1.15 |
| COc1ccc2nccc([C@@H](O)CN3CCC(NCc4ccc5sc(=O)[nH]c5c4)CC3)c2c1 [TCMDC-141199] | 32.68 |
| CC(CN1CCN(C)CC1)C(=O)Nc1cccc(-c2cccc(-c3nc4ccccc4[nH]3)c2)c1 (centres unmarked) [TCMDC-137141] | 72.32 |
| COCc1ccccc1C(=O)NCCOc1cc(C)cc(C)c1 [TCMDC-134843] | -15.71 |
| O=C(Cc1c[nH]cn1)Nc1ccc(-c2ccc(-c3nc4cc(C(F)(F)F)ccc4[nH]3)s2)cc1 [TCMDC-136944] | -5.397 |
| CCc1cc(C(=O)c2cccc(C)c2)c(NC(=O)CN2CCN(C(=O)c3ccco3)CC2)s1 [TCMDC-123646] | 4.148 |
| O=c1cc(NCCCNCc2[nH]c3cc(Cl)cc(Cl)c3c2Cn2cccn2)[nH]c2ccccc12 [TCMDC-140152] | -2.677 |
| Cc1cccc2nc(-c3ccc(-c4cccc(NC(=O)Nc5ccc(Cl)c(Cl)c5)c4)s3)[nH]c12 [TCMDC-133272] | -3.418 |
| Nc1ncc(-c2ccc3[nH]ccc3c2)c2ccc(-c3ccncc3)cc12 [TCMDC-133396] | 22.16 |
| CN(C)CC(=O)NCC(NCCCNc1cc(=O)c2ccccc2[nH]1)c1cc(Br)cc(Br)c1 (centres unmarked) [TCMDC-140314] | -36.64 |
| COc1cc2c(cc1OC)C(C(=O)Nc1cc(OC)c(OC)c(OC)c1)C(c1ccc(SC)cc1)N(C)C2=O (centres unmarked) [TCMDC-125151] | 59.65 |
| CCCN(CCC)C(C)CCC(C)Nc1c2ccc(Cl)cc2nc2ccc(OC)cc12 (centres unmarked) [TCMDC-137516] | 50.36 |
| O=C(NCc1ccc(F)cc1)Nc1ccc(-c2cccc(-c3nc4ccc(C(F)(F)F)cc4[nH]3)c2)cc1 [TCMDC-133298] | -50.83 |
| CCN(CC)CCNc1nc(C=Cc2ccc(Cl)cc2)nc2cc3ccccc3cc12 [TCMDC-125777] | 86.86 |
| CCCN(Cc1nnc(-c2ccco2)o1)C(=O)C1CCN(c2ncc(C(F)(F)F)cc2Cl)CC1 [TCMDC-125335] | -10.32 |
| CC(=O)c1ccc2c(c1)C(NC(=O)c1cccc(Cl)c1Cl)C(CO)C(C)(C)O2 (stereo not drawn) [TCMDC-138988] | -12.37 |
| CCCCCCCCn1ccc(=N)cc1 [TCMDC-125630] | 13.04 |
| O=C(NCc1cccc2ccccc12)C1CCCN(C(=O)c2ccc(O)c(-c3ccc(Cl)c(Cl)c3)c2)C1 (stereo not drawn) [TCMDC-140894] | 15.24 |
| CN1c2ccc([N+](=O)[O-])cc2C(C)(C)C12C=Cc1cc(Br)cc([N+](=O)[O-])c1O2 (centres unmarked) [TCMDC-124178] | 98.03 |
| CN1CCCc2ccc(NC(=O)c3cnc(-c4ccccc4)cn3)cc21 [TCMDC-141218] | -34.46 |

Source: publication PMC4552634, “A New Set of Chemical Starting Points with Plasmodium falciparum Transmission-Blocking Potential for Antimalarial Drug Discovery” (PLoS ONE, 2015)
